# Source: PubChem (National Center for Advancing Translational Sciences (NCATS))
# Sampled rows, rich in hits. Any-hit rate of the full collection: about 7.5%.
# KinaseGlo FLuc = Kinase-Glo luciferase inhibition (counter-screen). Q27757. Kinase-Glo luciferase, ATP luminescence, 8 min. Potency, µM (highest dose often 38.3 µM), inactives show at the top dose activity change, negative = inhibition, hits mostly inhibitors. actives 0.28% (n = 200,000). AID 1379; note: % is set by controls: 0 for no effect and ±100 for the full control effect; nearly all actives have a fitted effect of over 60% in size
#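 Substrate mix (final 50 mM imidazole pH 7.2, 50 mM KCl, 7 mM MgCl2, 10 uM ATP, 0.01% Tween 20, 0.05% BSA) plus pin-tool compound, then Kinase-Glo detection mix; 8 min ambient, luminescence read.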
# Rab9 prom act = activates the Rab9 promoter. Huh7 Rab9 promoter-luciferase reporter, luminescence, 24 h. Potency, µM (titrated, usually from 9.22 µM), without a hit: at the highest dose activation, negative = inhibition, hits mostly activators. actives 2.8% (n = 320,000). AID 485297; note: % of control where 0% means no effect; nearly all actives have a fitted effect of over 60% in size
#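 Luminescence from Amplite-detected luciferase (10 minutes, ambient) reports Rab9 promoter activation. Before that, stable Rab9-luciferase Huh7 cells (1500/well, reduced-serum OP-MEM I plus 10% FBS) were exposed to compound for 24 hours at 37C.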
# SMN2 splice up = increases expression of the SMN2 splice variant; HEK293 SMN2-luciferase splicing reporter, luminescence, 30-36 h; actives 2.8% (n = 210,000); Potency, µM (top dose mostly 46.1 µM), without a hit: at the top dose activity change, positive = activation, actives largely listed as activators; AID 1458; note: % of control where 0% means no effect; nearly all actives have a fitted effect of over 55% in size
#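 qHTS luciferase splicing reporter: luminescence rises when SMN2 exon 7 is included in transfected HEK293 cells. Compound exposure lasted 30-36 h at 37C, with 4.5 mM final sodium butyrate as control, followed by a ONE-Glo read.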
# FLuc modulator = counter-screen for miR-21 project: firefly luciferase inhibitors or activators. purified FLuc, Km substrates, luminescence inhibition. P08659. actives 6.9% (n = 360,000). AID 588342. Potency, µM (series often up to 57.5 µM), without a hit: at the top dose activity change, negative = inhibition, actives largely listed as inhibitors;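 note: plate controls were vehicle for no effect and reference inhibitor for full effect; nearly all actives have a fitted effect of over 55% in size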
# Target sequence (P08659 whole entry, looked up): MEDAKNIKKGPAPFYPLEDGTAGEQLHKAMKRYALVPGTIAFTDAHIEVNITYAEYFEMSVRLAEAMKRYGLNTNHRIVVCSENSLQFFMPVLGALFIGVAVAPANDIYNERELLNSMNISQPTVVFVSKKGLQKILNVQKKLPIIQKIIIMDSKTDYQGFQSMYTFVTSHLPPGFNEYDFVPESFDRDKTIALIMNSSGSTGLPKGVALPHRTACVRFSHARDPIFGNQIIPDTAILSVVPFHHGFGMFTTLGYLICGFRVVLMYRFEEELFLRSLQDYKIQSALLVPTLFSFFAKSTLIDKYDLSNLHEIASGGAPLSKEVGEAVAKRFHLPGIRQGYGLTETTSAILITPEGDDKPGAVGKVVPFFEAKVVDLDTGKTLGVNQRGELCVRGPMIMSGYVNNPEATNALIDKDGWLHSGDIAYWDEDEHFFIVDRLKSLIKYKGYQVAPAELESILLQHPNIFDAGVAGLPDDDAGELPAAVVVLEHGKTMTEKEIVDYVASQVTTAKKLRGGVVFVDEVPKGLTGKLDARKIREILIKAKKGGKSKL
#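 Purified P. pyralis luciferase, 10 nM final, with Km-level 10 uM D-luciferin and 10 uM ATP in 50 mM Tris acetate pH 7.5, 10 mM Mg acetate, 0.01% Tween-20, 0.05% BSA; 6-point qHTS titration about 60 µM downward; luminescence read.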
# ELG1 genotox = induces genotoxicity in HEK293T cells with luciferase-tagged ELG1; HEK293T ELG1-luciferase reporter, luminescence, 16 h; Potency, µM (titrated, usually from 46 µM), without a hit: top-dose activity change, positive = activation, hits mostly activators; actives 1.3% (n = 330,000); AID 504466; note: % of control where 0% means no effect; nearly all actives have a fitted effect of over 60% in size
#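 16 hr compound incubation (37 °C, 5% CO2) of HEK293T cells carrying luciferase-tagged ELG1; luciferase then measured by ONE-Glo luminescence after 30 min at RT.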
# NPC1 prom act = activators of NPC1 promoter. Huh7 NPC1 promoter luciferase reporter, 24 h. Potency, µM (top dose mostly 9.22 µM), for the others: top-dose activation, usual class: activators. actives 2.4% (n = 320,000); note: % of control where 0% means no effect; nearly all actives have a fitted effect of over 60% in size
#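 Luminescence from an NPC1 promoter-driven luciferase reporter in stably transfected Huh7 cells was measured after 24 h compound treatment at 37 °C, followed by 10 min ambient incubation with luciferase detection reagent.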
# * hit, by the source's call; ? = inconclusive; / = no result given; [ ] = another dose, or the depositor's remark. Calls come from the whole dose curve; as a rule, active = well fitted curve in the direction sought with a large enough effect; inconclusive = small, poorly fitted or top-dose-only effect, or another doubt; inactive = no such curve, though single readings can be large; an effect the other way counts as inactive or inconclusive. Potency is the fitted concentration of half-maximal effect.
SMILES,KinaseGlo FLuc,Rab9 prom act,SMN2 splice up,FLuc modulator,ELG1 genotox,NPC1 prom act
CN1[C@@H]2CC[C@@H]1CC(OC(=O)[C@H](CO)c1ccccc1)C2 (some centres undefined),4%[39.9 µM],/,/,/,/,/
COc1ncnc2c1cnn2-c1ccccc1,-6%,/,5%,?,/,/
COc1cc(/C=N/NC(=O)c2cccc(S(=O)(=O)N3CCCC3)c2)cc(OC)c1O,/,0%,/,-9%,0%,0%
Cc1c(NC(=O)c2cccs2)cccc1-c1nc2ccccc2s1,1%,18%,-7%,4.3µM*,-3%,8%
Cc1nn(-c2ccccc2)c(Cl)c1/C=N/NC(=O)c1ccnn1C,/,2.8µM*,/,2.7µM*,15µM*,1.4µM*
COc1ccc(OC)c(NC(=O)CSc2cn(CC(=O)N3CCOCC3)c3ccccc23)c1,/,/,/,6%,/,/
Cc1cc(C)c(S(=O)(=O)N2CCOC2CNC(=O)C(=O)NCCCN2CCOCC2)c(C)c1 (centres undefined),/,1.4µM*,/,8.5µM*,?,2.5µM*
Cc1ccc(S(=O)(=O)NCC(=O)NCC2COc3ccccc3O2)cc1C (centres undefined),/,-1%,/,0%,0%,-4%
CC1CC(C)(C)Nc2ccc(OC(=O)c3ccco3)cc21 (centres undefined),-3%,?,/,6.7µM*,19%,0%
COc1cccc(CC(=O)N2CCc3nc(-c4ccccc4)c4c(c3C2)CO[C@@H](C)C4)c1,-4%[7.66 µM],/,1%[9.22 µM],/,/,/
CCc1c(-c2ccccc2)nc2nc(C)c(C)nn12,-2%,7%,-17%,?,13%,2%
COc1ccc(NC(=O)c2ccc3c(=O)n4c(nc3c2)CCCCC4)cc1,/,-2%,/,27µM*,-4%,0%
O=C(NCc1ccco1)c1cc(-c2cccs2)on1,-4%,2.8µM*,?,11µM*,?,3.2µM*
O=c1cc(-c2cccs2)oc2ccc(Cl)cc12,/,3.2µM*,/,4.8µM*,?,3.2µM*
Cc1cccc(-n2cnc3cc(C(=O)N4CCCCC4)ccc32)c1,-5%,?,?,24µM*,20%,?
COc1ccc(-n2nc(C(=O)NCC(=O)N3CCN(c4ccccc4)CC3)c3ccccc3c2=O)cc1OC,/,13%,/,0.85µM*,4%,?
Nc1ccc2c(c1)C(=O)N(CC1CCCO1)C2=O (centres undefined),0%,-1%,1%,-12%,12%,6%
COc1ccc(N2CCN(C3CCCN(S(=O)(=O)c4ccc(C)cc4C)C3)CC2)cc1 (centres undefined),/,0%,/,-1%,-3%,-9%
CCc1nc(-c2ccc(-c3ccc(OC)cc3)nc2OC)no1,2%,?,?,21µM*,?,?
COc1cc(/C=C/C(=O)c2ccc3c(c2)OCCO3)cc(Br)c1OCC(=O)N(C)C,/,-22%,/,12µM*,-35%,-21%
O=C(O)c1nnsc1-c1ccc(-c2snnc2C(=O)O)cc1,-4%[7.66 µM],/,-7%[9.22 µM],/,/,/
CCCc1cc(=O)n2[nH]c(-c3ccc(Cl)cc3)cc2n1,/,2.8µM*,/,15µM*,?,?
Cc1nn(-c2ccccc2)c(N)c1N=Nc1cccnc1,-1%,?,13µM*,13µM*,18µM*,?
COc1cccc(N/C=C/C(=O)c2ccc(C)cc2)c1,/,0.5µM*,/,0.24µM*,1.5µM*,0.45µM*
CC(=O)c1cccc(NC(=O)c2cnn(-c3ccccc3)c2C)c1,/,4µM*,/,9.5µM*,?,3.2µM*
SMILES,KinaseGlo FLuc,Rab9 prom act,SMN2 splice up,FLuc modulator,ELG1 genotox,NPC1 prom act
CC(=O)c1cccc(NC(=O)c2sc3nc4n(c(=O)c3c2C)CCCCC4)c1,/,-4%,/,-17%,-6%,-3%
COc1ccc(-c2cc(-c3ccc4c(c3)NC(=O)CO4)nc3c2COc2ccc(F)cc2-3)cc1,/,/,3%,-5%,/,/
C=CCn1c(SCc2c(C)noc2C)nc2cc(C(=O)O)ccc2c1=O,-3%,-20%,20%,8%,?,-22%
COCC(C)NC(=O)c1cc2cccc([N+](=O)[O-])c2[nH]1 (centres undefined),/,18%,/,-19%,-5%,15%
O=C(Nc1ccccc1F)c1ccc(C(=O)c2ccccc2)cc1,/,3.5µM*,/,11µM*,?,2.8µM*
O=C(Nc1ccc(Cl)cc1[N+](=O)[O-])c1ccc2c(c1)OCCO2,/,0.45µM*,/,?,4.1µM*,0.56µM*
